# The list is not random: actives were taken first. Their share in the collection is about 7.5%.
# ELG1 genotoxic = qHTS screen for small molecules that induce genotoxicity in human embryonic kidney (HEK293T) cells expressing luciferase-tagged ELG1; HEK293T ELG1-luciferase reporter, luminescence, 16 h; Potency, µM (top dose mostly 46 µM), inactives show at the top dose activity change, positive = activation, hits mostly activators; 330,000 compounds, 1.3% hits; note: % of control where 0% means no effect; nearly all actives have a fitted effect of over 60% in size
#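 Genotoxic stress is detected as increased luminescence from luciferase-tagged ELG1 in HEK293T cells, measured with ONE-Glo after a 16 hr treatment at 37 °C.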
# Rab9 prom act = qHTS Assay for Rab9 Promoter Activators; AID 485297, 2010; Huh7 Rab9 promoter-luciferase reporter, luminescence, 24 h; Potency, µM (doses to about 9.22 µM), without a hit: top-dose activation, negative = inhibition, actives largely listed as activators; 320,000 compounds, 2.8% hits; note: % of control where 0% means no effect; nearly all actives have a fitted effect of over 60% in size
#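 Luciferase signal after 10 min detection reagent at ambient indicates Rab9 promoter upregulation; stably transfected Huh7 cells were treated 24 h with compound in DMSO at 37 °C, 5% CO2.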
# SMN2 splice enh = qHTS Assay for Enhancers of SMN2 Splice Variant Expression; HEK293 SMN2-luciferase splicing reporter, luminescence, 30-36 h; 210,000 compounds, 2.8% hits; Potency, µM (titrated, usually from 46.1 µM), inactives show at the top dose activity change, positive = activation, actives largely listed as activators; AID 1458, 2008; note: % of control where 0% means no effect; nearly all actives have a fitted effect of over 55% in size
#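 HEK293 cells carry an SMN2 […]–luciferase reporter in which exon 7 inclusion puts luciferase in frame. Cells were plated 10-12 h before compound addition, then incubated 30-36 h at 37C. ONE-Glo luminescence was read; sodium butyrate at 4.5 mM final served as control.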
# FLuc modulator = qHTS profiling assay for firefly luciferase inhibitor/activator using purifed enzyme and Km concentrations of substrates (counterscreen for miR-21 project); purified FLuc, Km substrates, luminescence inhibition; Potency, µM (titrated, usually from 57.5 µM), without a hit: at the highest dose activity change, negative = inhibition, hits mostly inhibitors; 360,000 compounds, 6.9% hits; AID 588342, 2011;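 note: plate controls were vehicle for no effect and reference inhibitor for full effect; nearly all actives have a fitted effect of over 55% in size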
# Target sequence (P08659 whole entry, looked up): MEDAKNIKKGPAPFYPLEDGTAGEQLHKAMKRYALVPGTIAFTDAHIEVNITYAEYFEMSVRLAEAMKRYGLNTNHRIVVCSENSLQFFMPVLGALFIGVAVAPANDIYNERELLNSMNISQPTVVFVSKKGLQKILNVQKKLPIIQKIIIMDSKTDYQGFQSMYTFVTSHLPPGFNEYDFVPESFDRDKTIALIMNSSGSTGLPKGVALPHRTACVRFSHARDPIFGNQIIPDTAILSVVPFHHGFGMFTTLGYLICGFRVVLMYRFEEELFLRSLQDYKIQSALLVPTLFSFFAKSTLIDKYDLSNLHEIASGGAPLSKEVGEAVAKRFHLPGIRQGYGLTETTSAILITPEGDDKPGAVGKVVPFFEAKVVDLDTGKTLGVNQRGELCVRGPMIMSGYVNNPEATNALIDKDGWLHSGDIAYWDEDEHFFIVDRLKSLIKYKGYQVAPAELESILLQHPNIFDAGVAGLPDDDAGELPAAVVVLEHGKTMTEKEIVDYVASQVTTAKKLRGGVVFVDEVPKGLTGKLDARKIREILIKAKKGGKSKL
#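 Purified P. pyralis luciferase (10nM final) with 10uM D-luciferin and 10uM ATP (Km levels) in 50mM Tris acetate pH 7.5, 10mM Mg acetate, 0.01% Tween-20, 0.05% BSA; qHTS 6-point titration, ~60 µM downward; luminescence read.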
# NPC1 promoter act = qHTS Assay for NPC1 Promoter Activators; Huh7 NPC1 promoter luciferase reporter, 24 h; 320,000 compounds, 2.4% hits; Potency, µM (highest dose often 9.22 µM), without a hit: at the highest dose activation, actives largely listed as activators; note: % of control where 0% means no effect; nearly all actives have a fitted effect of over 60% in size
#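 Luciferase expression driven by the NPC1 promoter was measured in stably transfected Huh7 cells after a 24 h compound incubation, using a luciferase reagent and a luminescence read.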
# Luc counter = Counterscreen for Luciferase (Kinase-Glo TM) Inhibition; Potency, µM (highest dose often 38.3 µM), inactives show at the top dose activity change, negative = inhibition, actives largely listed as inhibitors; Kinase-Glo luciferase, ATP luminescence, 8 min; 200,000 compounds, 0.28% hits; note: % is set by controls: 0 for no effect and ±100 for the full control effect; nearly all actives have a fitted effect of over 60% in size
#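 Substrate mix (final 50 mM imidazole pH 7.2, 50 mM KCl, 7 mM MgCl2, 10 uM ATP, 0.01% Tween 20, 0.05% BSA) plus pin-tool compound, then Kinase-Glo detection mix; 8 min ambient, luminescence read.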
# Active calls of the source: *; ? = inconclusive; · = not tested or not shown; ! = a repeat was not active; [ ] = another dose, or the depositor's remark. Calls come from the whole dose curve; as a rule, active = well fitted curve in the direction sought with a large enough effect; inconclusive = small, poorly fitted or top-dose-only effect, or another doubt; inactive = no such curve, though single readings can be large; an effect the other way counts as inactive or inconclusive. Potency is the fitted concentration of half-maximal effect.
SMILES,ELG1 genotoxic,Rab9 prom act,SMN2 splice enh,FLuc modulator,NPC1 promoter act,Luc counter
C/C(=N/NC(=O)c1ccc(Br)o1)c1cccc(NC(=O)c2ccc(F)cc2)c1,-8.9%,3.4%,·,10.7µM*,-2.5%,·
CCOc1ccc(-n2c(C)cc(/C=C3/C(=N)N4C(=NC3=O)SN=C4S(C)(=O)=O)c2C)cc1,3.6%,-2.3%,-6.0%,16.9µM*,-0.6%,0.9%
COc1cccc(-c2cc3nc(-c4ccccc4)cc(=O)n3[nH]2)c1,?,0.3%,·,12µM*,-11.0%,·
O=C(O)CC(NC(=O)c1sc2ccccc2c1Cl)c1ccc(OC2CCCC2)cc1 (stereo not given),2.5%,8.5%,-27.5%,15.1µM*,-2.0%,1.9%
Cc1cccc(-c2nc3c(cnn3-c3ccccc3)c(=O)n2-c2ccc(Br)cc2)c1,·,·,49.9%,-16.8%,·,·
CCOCCn1c(C)c(C(=O)OCC)c2cc(O)c3ccccc3c21,-1.5%,1.5%,·,-1.0%,0.2%,·
COc1cc2cc(CN(CCc3ccccc3C)C(=S)NCCCN(C)C)c(=O)[nH]c2cc1OC,0.3%,-1.1%,-0.6%,0.5%,-3.0%,2.1%
Nc1nc(SCC(=O)NCCCO)nc2sc3c(c12)CCC3,-3.6%,-5.9%,-7.5%,-18.2%,-3.0%,-4.4%
O=C(O)c1cccc(NC(=S)N/N=C/c2cccc(O)c2)c1,-0.8%,17.9%,4.7%,2.13µM*,13.8%,-2.7%
COCCCNC(=O)c1ccc2nc(Cc3ccc(OC)cc3)oc2c1,20.6µM*,2.24µM*,·,16.9µM*!,3.98µM*,·
O=C(NC(=S)Nc1cnc2ccccc2c1)c1ccccc1,?,3.55µM*,11.2µM*,7.57µM*,?,-11.0%
S=C(Nc1ccccc1)Nc1nccs1,7.9%,?,?,15.1µM*,2.51µM*,-4.3%
COc1cccc2cc(C(=O)Nc3ccc(F)c(F)c3)c(=O)oc12,·,·,2.1%,0.4%,·,·
C=CCn1c(SCc2c(C)noc2C)nc2cc(C(=O)O)ccc2c1=O,?,-20.0%,20.4%,7.5%,-22.2%,-3.3%
O=C(O)c1ccc2c(c1)C(=O)N([C@H](Cc1cccc3ccccc13)C(=O)O)C2=O,·,-3.6%,·,4.4%,-3.7%,·
NC(=O)c1sc2nc3c(cc2c1N)CCC3,-8.2%,?,?,?,?,-10.0%
CCOC(=O)c1sc(NC(=O)c2ccc3ncsc3c2)nc1C,2.31µM*,-37.3%,2.82µM*,0.953µM*,-33.5%,-0.2%
COc1ccc(C)cc1-n1nnnc1SCc1nc2ccccc2s1,10.1%,?,-21.1%,10.7µM*,?,-5.9%
COc1ccc(N2CCN(C(=O)c3cc(S(=O)(=O)N4CCCCCC4)ccc3OC)CC2)cc1,-2.3%,-4.3%,·,5.5%,-1.6%,·
Cc1ccc2nc(NC(=O)c3ccc(N4C(=O)CCC4=O)cc3)sc2c1,3.4%,15.9%,16.0%,?,7.8%,-1.4%
CC1CCCC(NC(=O)COC(=O)CN2C(=O)C3CCCCC3C2=O)C1C (stereo not given),-1.5%,-4.6%,0.2%,-0.7%,-1.4%,-1.1%
O=C(Nc1cc2c(cc1Br)OCCO2)c1ccco1,?,29.6%,12.6µM*,23.9µM*,23.2%,-8.5%
COc1cc(C(=O)NCCc2ccc(F)cc2)ccc1OCC(=O)N1CCOCC1,1.1%,0.8%,·,0.9%,-1.5%,·
Cc1ccc2[nH]c(=O)c(CN(Cc3ccco3)S(=O)(=O)c3c(C)ccc4nsnc34)cc2c1,-14.1%,-16.9%,7.94µM*,2.6%[2.3 µM],-4.6%,-1.7%
COc1ccc(N(CC(=O)NCCSc2ccccn2)S(C)(=O)=O)cc1,4.4%,-4.2%,-5.7%,5.6%,0.3%,-0.1%
SMILES,ELG1 genotoxic,Rab9 prom act,SMN2 splice enh,FLuc modulator,NPC1 promoter act,Luc counter
CCOc1ccc(CNC(=O)C2CCN(C(=O)c3sccc3-n3cccc3)CC2)cc1,·,·,2.2%,2.7%,·,·
Clc1ccc(Cl)c(OCc2cc(-c3ccccc3Cl)on2)c1,14.1%,?,-3.1%,10.7µM*,?,-3.9%
Nc1nn(-c2ccccc2)nc1C(=O)OCc1ccccc1,?,18.1%,29.8%,15.1µM*,12.9%,·
COC(=O)c1cc(S(=O)(=O)NC2CCC(C)CC2)cn1C (stereo not given),0.4%,4.8%,·,-1.2%,0.2%,·
COc1cccc2cc(-c3cn4c(n3)sc3cc(F)ccc34)c(=O)oc12,·,·,·,2.39µM*,·,·
COc1cccc(-c2ccc(-c3noc(-c4cccs4)n3)c(OC)n2)c1,?,26.2%,·,10.7µM*,21.3%,-2.8%
C(=N\Nc1ncnc2nc[nH]c12)/c1cccs1,16.4µM*,?,35.5µM*,13.5µM*,?,-21.9%
Nc1ccc(CSc2ccc(Cl)cc2)cc1,?,?,25.7%,26.9µM*,?,-0.4%
COc1cccc(-c2cc(C(=O)Nc3ccc4c(c3)OCCO4)c3ccccc3n2)c1,0.1%,-2.1%,-6.9%,?,-3.1%,2.3%
CCc1ccc(NC(=O)c2cnccn2)cc1,?,1.26µM*,·,5.36µM*,1.26µM*,·
CCCOC1CCCN(C(=O)c2cc(COc3ccc(F)c(F)c3)on2)C1 (stereo not given),?,2.82µM*,·,21.3µM*,2.82µM*,·
CC(=O)c1cccc(NC(=O)C2CCN(C(=O)c3ccc([N+](=O)[O-])cc3)CC2)c1,-7.2%,-7.8%,10.2%,-1.2%,-0.7%,2.1%
CCC(=O)Nc1cccc(NC(=S)NC(=O)c2ccccc2Cl)c1,-0.6%,3.55µM*,-5.2%,?,?,-1.0%
O=[N+]([O-])c1ccc(C(O)CSC(=S)N2CCCCC2)cc1 (stereo not given),16.9%,25.3%,·,16.9µM*,2.82µM*,·
COC(=O)c1ccc(OC)c(Cn2c(=O)n(-c3cccc(Cl)c3)c(=O)c3c2c2cc(C)ccc2n3C)c1,·,·,-6.5%,-2.1%,·,·
O=C1/C(=C/c2ccccc2)CCCc2ccccc21,?,3.1%,-9.7%,10.7µM*,-0.2%,-5.1%
CCOC(=O)c1sc(Nc2ccc(F)cc2)nc1C,8.5%,14.0%,4.5%,-1.1%,1.8%,-1.7%
CCc1ccccc1NC(=O)c1ccc(=O)n(Cc2ccc(F)cc2)c1,·,·,·,-0.9%,·,·
O=C(N/N=C/c1ccncc1)c1ccc(OCc2ccccc2)cc1,7.3%,1.2%,·,-4.7%,-3.5%,·
CC(C)c1ccc(/C=N/N2CCCCC2)cc1,?,3.16µM*,?,1.51µM*,21.1%,-10.5%
O=C(/C=C\c1ccco1)Nc1nc(-c2ccccc2)cs1,3.2%,?,?,12µM*,13.3%,-5.2%
CC(=O)Nc1nc(-c2ccc3c(c2)CCO3)cs1,17.0%,?,?,12µM*,?,-4.9%
